# Test results as given in PubChem BioAssay (NCATS).
# “And” between values parts separate entries of the source, which are not always exact repeats. Identical values can stand only once. Inconclusive results are not listed. The source made the active and inactive calls. Calls come from the whole dose curve; as a rule, active = well fitted inhibition curve with a large enough effect; inconclusive = small, poorly fitted or top-dose-only effect; inactive = flat fitted curve, though single readings scatter.
# System: Zika virus NS2B-NS3 protease
# Assay: Primary screen GU AMC qHTS for Zika virus inhibitors (AID 1347154); note: nearly all actives have a fitted effect of over 70% in size;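 for activity change, negative = inhibition: 0% = no-inhibitor control and -100% = no-enzyme control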
# Details: Zika NS2B-NS3 unlinked protease, AMC fluorogenic substrate; series mostly up to 54.1 µM; activity change, negative = inhibition: at the top concentration
# How it was run: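 Unlinked Zika NS2B hydrophilic domain–NS3 protease complex at 25 nM in 10 mM Tris-HCl pH 8.0, 0.01% Tween 20, with an AMC peptide substrate. Fluorescence change (340/450 nm) over 15 min at room temperature, normalized to controls, fitted to 4-parameter Hill.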
# Potency is the fitted concentration of half-maximal effect.
SMILES,Potency,"activity change, negative = inhibition"
O[C@@H](CNC[C@H](O)[C@H]1CCc2cc(F)ccc2O1)[C@@H]1CCc2cc(F)ccc2O1,inactive,–
CCN(C)C(=O)Oc1cccc([C@H](C)N(C)C)c1,inactive,–
CCCc1cc(C(N)=S)ccn1,inactive,–
CCC(C)(C)c1ccc(CC(C)CN2C[C@@H](C)O[C@@H](C)C2)cc1 (stereo partly specified),inactive,–
O=C(O)CSCC(=O)NC1CCSC1=O (stereo unspecified),inactive,–
CCCOc1ccc(C(=O)OCCN(CC)CC)cc1N,inactive,–
CCN[C@H]1C[C@H](C)S(=O)(=O)c2sc(S(N)(=O)=O)cc21,inactive,–
COc1cccc(N(C)C(=S)Oc2ccc3c(c2)CCCC3)n1,inactive,–
CO[C@@H]1[C@@H](OC(N)=O)[C@@H](O)[C@H](Oc2ccc3c(O)c(NC(=O)c4ccc(O)c(CC=C(C)C)c4)c(=O)oc3c2C)OC1(C)C,inactive,–
Cc1cc(NS(=O)(=O)c2ccc(N)cc2)no1,inactive,–
C#CCN[C@@H]1CCc2ccccc21,inactive,–
COc1cnc(NS(=O)(=O)c2ccc(N)cc2)nc1,inactive,–
CC(C)OC(=O)OCOP(=O)(CO[C@H](C)Cn1cnc2c(N)ncnc21)OCOC(=O)OC(C)C,inactive,–
N[C@@H](C(=O)N[C@@H]1C(=O)N2C(C(=O)O)=C(Cl)CS[C@H]12)c1ccccc1,inactive,–
CC[C@H](NC(C)C)[C@H](O)c1ccc(O)c2[nH]c(=O)ccc12,inactive,–
CCn1cc(C(=O)O)c(=O)c2cc(F)c(N3CCNCC3)nc21,inactive,–
O=c1oc2c(O)c(O)cc3c(=O)oc4c(O)c(O)cc1c4c23,496 nM (active) and 1.92 µM (active),–
CC1=CC(=O)c2ccccc2C1=O,inactive,–

SMILES,Potency,"activity change, negative = inhibition"
CN(Cc1cc(Br)cc(Br)c1N)C1CCCCC1,inactive,–
CC(C)(C)NC(=O)[C@H]1CC[C@H]2[C@@H]3CC[C@H]4NC(=O)C=C[C@]4(C)[C@H]3CC[C@]12C,–,6.94% (inactive)
COc1ccc2cc3[n+](cc2c1OC)CCc1cc2c(cc1-3)OCO2,inactive,–
O=c1cc(O)c(Cl)c[nH]1,inactive,–
C[C@@H](NCCCc1cccc(C(F)(F)F)c1)c1cccc2ccccc12,inactive,–
Cc1ccnc2c1NC(=O)c1cccnc1N2C1CC1,inactive,–
NCCCC(O)(P(=O)(O)O)P(=O)(O)O,inactive,–
Nc1ccc(S(=O)(=O)Nc2ccccn2)cc1,inactive,–
CN1CCN(c2c(F)cc3c(=O)c(C(=O)O)cn4c3c2OCN4C)CC1,inactive,–
COCCCOc1cc(C[C@@H](C[C@H](N)[C@@H](O)C[C@H](C(=O)NCC(C)(C)C(N)=O)C(C)C)C(C)C)ccc1OC,inactive,–
CC(N)C12CC3CC(CC(C3)C1)C2 (stereo unspecified),inactive,–
CCCCCCNC(=O)n1cc(F)c(=O)[nH]c1=O,inactive,–
CCOc1cc(N)c(Cl)cc1C(=O)NCC1CN(Cc2ccc(F)cc2)CCO1 (stereo unspecified),inactive,–
CCOC(=O)c1ccc(OC(=O)CCCCCN=C(N)N)cc1,inactive,–
CCc1cc(C(N)=S)ccn1,inactive,–
NC(=O)N1c2ccccc2CC(=O)c2ccccc21,inactive,–
CC(=O)Oc1ccccc1C(=O)Nc1ncc([N+](=O)[O-])s1,inactive,–

# System: not listed separately
# Assay: qHTS to identify inhibitors of the type 1 interferon - major histocompatibility complex class I in skeletal muscle: primary screen against the NCATS Pharmaceutical Collection (AID 1347407);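 note: luminescence of HiBiT knocked into endogenous HLA-B as interferon-induced MHC class I level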; for activity change, negative = inhibition: % is set by controls: 0 for no effect and ±100 for the full control effect
# Details: human skeletal muscle cells, IFN-b-induced MHC-I HiBiT luminescence, 24 h; series mostly up to 45.9 µM; activity change, negative = inhibition: at the top concentration
# How it was run: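 Immortalized human myoblasts (C25cl48) with HiBiT knocked into endogenous HLA-B*08:01 were stimulated with 4 ng/ml IFN-beta and treated with compounds (8-point, 1:5, top 46 uM final) for 24 h at 37 C; HiBiT lytic luminescence read.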
SMILES,Potency,"activity change, negative = inhibition"
O[C@@H](CNC[C@H](O)[C@H]1CCc2cc(F)ccc2O1)[C@@H]1CCc2cc(F)ccc2O1,26.4 µM (active),–
CCN(C)C(=O)Oc1cccc([C@H](C)N(C)C)c1,–,9.54% (inactive)
CCCc1cc(C(N)=S)ccn1,–,19.5% (inactive)
CCC(C)(C)c1ccc(CC(C)CN2C[C@@H](C)O[C@@H](C)C2)cc1 (stereo partly specified),–,-0.423% (inactive)
O=C(O)CSCC(=O)NC1CCSC1=O (stereo unspecified),–,18.7% (inactive)
CCCOc1ccc(C(=O)OCCN(CC)CC)cc1N,–,-6.67% (inactive)
CCN[C@H]1C[C@H](C)S(=O)(=O)c2sc(S(N)(=O)=O)cc21,–,0.575% (inactive)
COc1cccc(N(C)C(=S)Oc2ccc3c(c2)CCCC3)n1,–,-3.21% (inactive)
CO[C@@H]1[C@@H](OC(N)=O)[C@@H](O)[C@H](Oc2ccc3c(O)c(NC(=O)c4ccc(O)c(CC=C(C)C)c4)c(=O)oc3c2C)OC1(C)C,–,-5.03% (inactive)
Cc1cc(NS(=O)(=O)c2ccc(N)cc2)no1,–,6.8% (inactive)
C#CCN[C@@H]1CCc2ccccc21,–,6.59% (inactive)
COc1cnc(NS(=O)(=O)c2ccc(N)cc2)nc1,–,15% (inactive)
CC(C)OC(=O)OCOP(=O)(CO[C@H](C)Cn1cnc2c(N)ncnc21)OCOC(=O)OC(C)C,–,-2.91% (inactive)
N[C@@H](C(=O)N[C@@H]1C(=O)N2C(C(=O)O)=C(Cl)CS[C@H]12)c1ccccc1,–,3% [at 9.18 µM] (inactive)
CC[C@H](NC(C)C)[C@H](O)c1ccc(O)c2[nH]c(=O)ccc12,–,-24.3% (inactive)
CCn1cc(C(=O)O)c(=O)c2cc(F)c(N3CCNCC3)nc21,–,-4.39% (inactive)
O=c1oc2c(O)c(O)cc3c(=O)oc4c(O)c(O)cc1c4c23,–,-18.7% [at 19 µM] (inactive)
CC1=CC(=O)c2ccccc2C1=O,–,-10.6% (inactive)

SMILES,Potency,"activity change, negative = inhibition"
CN(Cc1cc(Br)cc(Br)c1N)C1CCCCC1,–,-16.7% (inactive)
CC(C)(C)NC(=O)[C@H]1CC[C@H]2[C@@H]3CC[C@H]4NC(=O)C=C[C@]4(C)[C@H]3CC[C@]12C,–,3.66% (inactive)
COc1ccc2cc3[n+](cc2c1OC)CCc1cc2c(cc1-3)OCO2,–,-6.95% (inactive)
O=c1cc(O)c(Cl)c[nH]1,–,-4.79% (inactive)
C[C@@H](NCCCc1cccc(C(F)(F)F)c1)c1cccc2ccccc12,26.4 µM (active),–
Cc1ccnc2c1NC(=O)c1cccnc1N2C1CC1,–,1.52% (inactive)
NCCCC(O)(P(=O)(O)O)P(=O)(O)O,–,10.5% (inactive)
Nc1ccc(S(=O)(=O)Nc2ccccn2)cc1,–,4.87% (inactive)
CNS(=O)(=O)Cc1ccc2[nH]cc(CCN(C)C)c2c1,–,-4.92% (inactive)
CN1CCN(c2c(F)cc3c(=O)c(C(=O)O)cn4c3c2OCN4C)CC1,–,1.51% [at 19 µM] (inactive)
COCCCOc1cc(C[C@@H](C[C@H](N)[C@@H](O)C[C@H](C(=O)NCC(C)(C)C(N)=O)C(C)C)C(C)C)ccc1OC,–,1.22% (inactive)
CC(N)C12CC3CC(CC(C3)C1)C2 (stereo unspecified),–,4.34% (inactive)
CCCCCCNC(=O)n1cc(F)c(=O)[nH]c1=O,–,2.77% (inactive)
CCOc1cc(N)c(Cl)cc1C(=O)NCC1CN(Cc2ccc(F)cc2)CCO1 (stereo unspecified),–,-11.5% (inactive)
CCOC(=O)c1ccc(OC(=O)CCCCCN=C(N)N)cc1,–,-4.62% (inactive)
CCc1cc(C(N)=S)ccn1,–,-13.6% (inactive)
NC(=O)N1c2ccccc2CC(=O)c2ccccc21,–,-8.39% (inactive)
CC(=O)Oc1ccccc1C(=O)Nc1ncc([N+](=O)[O-])s1,–,1.62% (inactive)
